“And” between values parts separate entries of the source, which are not always exact repeats. Identical values can stand only once. Records with an inconclusive call do not appear. The source made the active and inactive calls. Cut-off read from the data, not from the text of the source, unless noted: active = inhibition above about 80%; inactive = the rest.

The inhibition is the relative decrease from the control value, in per cent.

A short description of assay [1]: EMT-state selective cytotoxicity in co-culture – imaging, PC-3E GFP, TEM4-18 mCherry, primary screen (AID 1345086;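 active = compounds killing one labelled cell type while sparing the other, by normalised counts and ratio limits, not self-fluorescent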;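 for all read-outs here: cells exposed to compound for 72 h before imaging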;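 for red/green cell ratio (normalised): normalised mesenchymal count divided by normalised epithelial count so high means epithelial killing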). Conditions: PC-3E GFP / TEM4-18 mCherry co-culture, imaging cell counts, at 1 µM; for red/green cell ratio (normalised): actives lie on both sides, counts scaled to control wells, 1 = unselective.
Assay [2] in a line: viability loss in pontine glioma line – cell-based, SU-DIPG-XXV, MIPE5.0, CellTiter-Glo, qHTS, dose response (AID 1347065; cut-off not given, nearly all actives have AC50 up to about 26 µM;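 note: cells exposed to compound for 48 hours before ATP readout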). As to conditions: CellTiter-Glo ATP luminescence. A general note: Cellular ATP, detected with luciferase, serves as a proxy for viable cell number.
Assay [3] in a line: JHH-DIPG-1 glioma cell viability, MIPE5.0 library, CellTiter-Glo luminescence, qHTS (AID 1347067; cut-off not given, nearly all actives have AC50 up to about 26 µM;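 note: cells exposed to compound for 48 hours before readout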). As to conditions: JHH-DIPG-1 glioma viability, CellTiter-Glo ATP luminescence.
The nature of assay [4]: growth inhibition of DIPG cells – cell-based, MIPE5.0 library, qHTS (AID 1347068; cut-off not given, nearly all actives have IC50 up to about 30 µM). As to conditions: SU-DIPG-XXV viability. For orientation: Quantitative high-throughput screening tests each substance at several concentrations.
Assay [5] concerns the target NAD(+) hydrolase SARM1 (Homo sapiens) (UniProt Q6SZW1). Description: blocking NAD cleavage by SARM1 SAM-TIR – cell lysate, NAD-Glo luminescence (AID 1508614;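 active = compound whose remaining NAD level is above about 45 nM, limit read from the data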;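 note: higher remaining NAD means stronger inhibition of SARM1 NADase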). Conditions: SAM-TIR HEK293T lysate NADase, at 1 µM, stronger effect = higher value.
Assay [6] can be described thus: growth inhibition, single agent or in combination, cell-based, chromothripsis tumors, cisplatin or BGB combos (AID 1671449).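 Note: cells exposed for 96 hours; 0% = vehicle DMSO and 100% = killing by high DMSO.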 As to conditions: LFS_MB_P medulloblastoma cells.
The nature of assay [7]: growth inhibition, single agent and combos, cell-based, chromothripsis tumors, cisplatin or BGB combos (AID 1671450).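 Note: cells exposed to compound for four days; 0% = vehicle DMSO and 100% = cell killing by high DMSO.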 As to conditions: HDN33 neuroblastoma cells, stronger effect = higher value.
Assay [8] in a line: growth inhibition, single agents and combos, ICB984, cell-based, cisplatin or BGB combos, synergistic combos for chromothripsis tumors (AID 1671451; call rule not given here;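 note: cells exposed for 96 hours before readout; 0% = vehicle DMSO and 100% = killing by high DMSO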). Conditions: ICB984 medulloblastoma cells, drug combinations, stronger effect = higher value.
The nature of assay [9]: growth inhibition, single agents and combos, LFS_MB_1R, cell-based, cisplatin or BGB combos, synergistic combos for chromothripsis tumors (AID 1671452).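 Note: cells exposed for 96 hours before readout.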 Conditions: LFS_MB_1R medulloblastoma cells, stronger effect = higher value.
Assay [10] can be described thus: growth inhibition, single agents and combos, HTB85, cell-based, BGB or cisplatin IC20 combos, synergistic combos for chromothripsis tumors (AID 1671453).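 Note: cells exposed for 96 hours before readout; 0% = vehicle DMSO and 100% = high DMSO killing control.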 Conditions: HTB85 osteosarcoma cells, drug combinations, stronger effect = higher value.
The nature of assay [11]: growth inhibition, single agents and combos, CRL2098, cell-based, BGB or cisplatin IC20 combos, synergistic combos for chromothripsis tumors (AID 1671454).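 Note: cells exposed for 96 h before readout; 0% = vehicle DMSO and 100% = killing by high DMSO.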 Conditions: CRL2098 osteosarcoma cells, drug combinations, stronger effect = higher value.
Assay [12] is described as follows: growth inhibition, single agents and combos, HD-MB03, cell-based, BGB or cisplatin IC20 combos, synergistic combos for chromothripsis tumors (AID 1671455; in the data active = inhibition above about 83%;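 note: 0% = vehicle DMSO and 100% = high DMSO as cytotoxic control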). Conditions: HD-MB03 medulloblastoma cells, stronger effect = higher value.
Assay [13] is described as follows: growth inhibition, single agents and combos, UWB1.289, cell-based, BGB or cisplatin combos, synergistic combos for chromothripsis tumors (AID 1671456).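 Note: cells exposed to compound for four days; 0% = vehicle DMSO and 100% = killing by high DMSO.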 As to conditions: UWB1.289 ovarian carcinoma cells, stronger effect = higher value.
A short description of assay [14]: growth inhibition, single agents and combos, LFS_MB_2R, cell-based, cisplatin combos, synergistic combos for chromothripsis tumors (AID 1671457).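 Note: cells exposed to compound for four days before readout.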 Conditions: LFS_MB_2R medulloblastoma cells, stronger effect = higher value.
Assay [15] in a line: growth inhibition, MDA-MB-436, cell-based, BGB or cisplatin combos, synergistic combos for chromothripsis tumors (AID 1671458; call rule not given here;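 note: cells exposed for 96 hours; 0% = vehicle DMSO and 100% = killing by high DMSO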). Conditions: MDA-MB-436 breast carcinoma growth inhibition, drug combinations, stronger effect = higher value.
Assay [16] can be described thus: UWB1.289_BRCA1 ovarian cancer growth, cell-based, BGB or cisplatin combinations (AID 1671459). Conditions: UWB1.289 BRCA1 ovarian carcinoma, drug combinations, stronger effect = higher value.
Assay [17] can be described thus: drug combination toxicity in non-malignant astrocytes – cell-based, BGB or cisplatin IC20 combos, cytotoxicity control for chromothriptic childhood tumor combination screen (AID 1671460).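 Note: cells exposed to compounds for 96 hours before viability readout; 0% = vehicle and 100% = killing control.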 As to conditions: Human astrocytes, viability inhibition, drug combinations, at 0.5 µM, stronger effect = higher value.
Assay [18] in a line: BT084 cell growth, single and combined drugs, ICGC_MB145, cisplatin and BGB IC40 combos (AID 1671461).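 Note: cells exposed to drugs for 96 hours; 0% = vehicle DMSO and 100% = high DMSO full killing control.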 Conditions: BT084 medulloblastoma cells, drug combinations, stronger effect = higher value.
Assay [19] can be described thus: RCMB18 cell growth, single agent and combined, cisplatin and BGB IC40 combos (AID 1671462).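 Note: cells exposed to compound for four days.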 As to conditions: RCMB18 medulloblastoma cells, stronger effect = higher value.
A short description of assay [20]: CRL1545 cell growth, single agent and combined, cisplatin and BGB IC20 combos (AID 1671464).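 Note: cells exposed to compound for 96 hours before readout; 0% = vehicle DMSO and 100% = high DMSO killing control.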 Conditions: CRL1545 osteosarcoma cells, stronger effect = higher value.
[21] abbreviates: measured here: epithelial PC-3E GFP cell survival.
Where [22] appears, read: measured here: mesenchymal TEM4-18 mCherry cell survival.
Setting [23] is: measured here: combination with BGB IC40, at 0.05 µM.
Where [24] appears, read: measured here: with BGB IC20 combination, at 0.5 µM.
Where [25] appears, read: measured here: with cisplatin IC20 combination, at 0.5 µM.
Where [26] appears, read: measured here: combination with cisplatin, at 0.5 µM.
Where [27] appears, read: measured here: combination with cisplatin, at 5 µM.

NAD(+) hydrolase SARM1 (Homo sapiens), sequence (Q6SZW1 whole entry, looked up): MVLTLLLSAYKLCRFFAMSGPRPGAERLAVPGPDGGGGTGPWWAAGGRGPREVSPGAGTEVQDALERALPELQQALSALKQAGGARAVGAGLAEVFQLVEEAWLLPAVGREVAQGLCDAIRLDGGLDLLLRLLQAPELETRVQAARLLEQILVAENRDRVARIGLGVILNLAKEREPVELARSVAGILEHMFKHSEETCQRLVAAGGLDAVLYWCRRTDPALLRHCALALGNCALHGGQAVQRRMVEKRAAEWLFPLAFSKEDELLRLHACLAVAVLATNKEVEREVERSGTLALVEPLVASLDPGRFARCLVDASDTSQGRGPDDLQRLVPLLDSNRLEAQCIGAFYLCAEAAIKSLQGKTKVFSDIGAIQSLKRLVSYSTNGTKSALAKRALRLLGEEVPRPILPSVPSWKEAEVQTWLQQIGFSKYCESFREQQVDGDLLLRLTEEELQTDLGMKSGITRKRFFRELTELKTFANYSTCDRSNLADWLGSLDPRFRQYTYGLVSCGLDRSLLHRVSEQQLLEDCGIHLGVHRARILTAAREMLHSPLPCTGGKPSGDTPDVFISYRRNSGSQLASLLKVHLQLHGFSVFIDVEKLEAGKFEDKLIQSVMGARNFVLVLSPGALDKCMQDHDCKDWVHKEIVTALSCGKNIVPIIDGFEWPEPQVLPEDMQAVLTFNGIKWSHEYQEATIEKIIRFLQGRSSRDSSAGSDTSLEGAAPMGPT

On to `CCCc1nc(C(C)(C)O)c(C(=O)O)n1Cc1ccc(-c2ccccc2-c2nn[nH]n2)cc1`, for which, in assay [1], the red/green cell ratio (normalised) was 1.01 (inactive). The normalised cell number is 1.21 in assay [1] (setting [21]) and 1.22 in [1] (setting [22]). The compound was called inactive in [2], in assay [3] and in assay [4]. The remaining NAD in [5] was 10 nM (inactive).

On to `CCN(CC)C(=O)[C@]1(c2ccccc2)C[C@@H]1CN`, for which, in assay [5], the remaining NAD is 10 nM (inactive).

Take `C[n+]1ccccc1C=NO`: in assay [1], the red/green cell ratio (normalised) was 1.01 (inactive). The normalised cell number worked out at 1 in assay [1] (setting [21]) and 1.02 in assay [1] (setting [22]).

`CO[C@H]1C=CO[C@@]2(C)Oc3c(C)c(O)c4c(O)c(c5c(nc6cc(C)ccn65)c4c3C2=O)NC(=O)C(C)=CC=C[C@H](C)[C@H](O)[C@@H](C)[C@@H](O)[C@@H](C)[C@H](OC(C)=O)[C@@H]1C`: the inhibition in assay [6] (at 0.5 µM, stronger effect = higher value) is -25.7% (inactive) and 0.03% (inactive); in [6] (measured here: combination with BGB IC20, at 0.005 µM) it was -21% and -12.6%; in assay [6] (measured here: combination with BGB IC40, at 0.005 µM), -15.4% and -21%; in assay [6] (setting [23]), -19.4% and -36.7%; in assay [6] (measured here: combination with cisplatin, at 0.5 µM, stronger effect = higher value) it was -19.3% and -0.506%; in [6] (measured here: combination with cisplatin, at 5 µM, stronger effect = higher value), -24.8% and 7.24%. The inhibition is -5.62% and -13.7% in assay [7] (BGB combo, at 5 µM); -1.69% (inactive) and -3.15% (inactive) in [7] (at 0.5 µM); -20.9% and -12.7% in assay [7] (cisplatin combo, at 5 µM); 24.2% and -1.36% in assay [7] (setting [24]); -2.79% and 1.82% in assay [7] (setting [25]); -32.3% and -1.92% in assay [7] (single agent, at 5 µM). Further, the inhibition in assay [8] (BGB IC20 combo, at 0.005 µM) is 0.503% and -4.57%; in assay [8] (BGB IC40 combo, at 0.005 µM) it was 18.5% and -33.7%; in assay [8] (BGB IC40 combo, at 0.05 µM) it was -2.72% and 6.47%; in assay [8] (at 0.5 µM), -25.8% (inactive) and -13.5% (inactive); in assay [8] (cisplatin combo, at 0.05 µM), -2.72% and 3.11%; in [8] (cisplatin combo, at 0.5 µM) it was -37.2% and -4.35%. The inhibition in assay [8] (cisplatin combo, at 5 µM) is -14.1% and -11.2%; in [8] (measured here: 5 uM single agent, at 5 µM) it was -18.1% and 0.267%; in assay [9] (at 0.5 µM), 17.8% (inactive) and -17.4% (inactive); in [9] (setting [23]) it was -4.04% and -14.4%; in [9] (setting [26]), -10.1% and -31.8%; in assay [9] (setting [27]), -6.72% and -38.3%. For the same compound, the inhibition in [10] (at 0.5 µM) is -5.41% (inactive) and -9.58% (inactive); in assay [10] (measured here: with BGB IC20, at 0.5 µM), -40.5% and -14.9%; in assay [10] (measured here: with BGB IC20, at 5 µM) it was -22.4% and -7.39%; in assay [10] (measured here: with cisplatin IC20, at 0.5 µM), 16.5% and -6.9%; in assay [10] (measured here: with cisplatin IC20, at 5 µM), 10.3% and 21%; in assay [10] (single agent, at 5 µM), -1.97% and 12.2%. Besides, the inhibition in assay [11] (at 0.5 µM) was -18.8% (inactive) and -34.3% (inactive); in [11] (measured here: combination with BGB at IC20, at 0.5 µM), -28.7% and -29%; in assay [11] (measured here: combination with cisplatin at IC20, at 0.5 µM), -10.1% and -43.6%; in assay [12] (at 0.5 µM), -6.38% (inactive) and 5.86% (inactive); in assay [12] (measured here: combo with BGB at IC20, at 0.5 µM) it was -2.33% and 1.22%; in assay [12] (measured here: combo with cisplatin at IC20, at 0.5 µM) it was -9.26% and 19.1%. Also, the inhibition in [13] (at 0.5 µM) was 4.48% (inactive) and 6.54% (inactive); in [13] (measured here: inhibition with BGB combination, at 0.05 µM) it was -18.6% and -11.7%; in [13] (measured here: inhibition with cisplatin combination, at 0.05 µM), -10.6% and 10.3%; in assay [14] (at 0.5 µM), -17.5% (inactive) and -15.1% (inactive); in assay [14] (setting [26]), -7.91% and -17.1%; in assay [14] (setting [27]), -18% and -13.3%. For the same compound, the inhibition in assay [15] (at 0.5 µM) is -11.8% (inactive) and -3.37% (inactive); in [15] (measured here: BGB combination, at 0.5 µM), -0.535% and -8.79%; in [15] (measured here: BGB combination, at 5 µM), -3.41% and -15.2%; in [15] (measured here: cisplatin combination, at 0.5 µM), -30.7% and -0.606%; in assay [15] (measured here: cisplatin combination, at 5 µM), -23.7% and -8.55%; in assay [16] (BGB combination, concentration series, at 5 µM) it was 3.57% and 12%. Further, the inhibition is 6.89% (inactive) and 6.14% (inactive) in assay [16] (at 0.5 µM); 5.53% and -6.86% in assay [16] (cisplatin combination, concentration series, at 5 µM); -8.79% (inactive) and -10.8% (inactive) in assay [17]; -1.97% and -5.46% in assay [17] (measured here: combo with BGB IC20); -27% and -10.4% in assay [17] (measured here: combo with cisplatin IC20); -17.7% (inactive) and -11.5% (inactive) in assay [18] (at 0.5 µM). The inhibition in assay [18] (cisplatin combination, at 0.5 µM) is -34% and -17.3%; in assay [18] (cisplatin combination, at 5 µM), -37% and 5.08%; in [18] (measured here: BGB IC40 combination 0.05 uM, at 0.05 µM), -7.06% and 28.8%; in [18] (single agent, at 5 µM), -13.3% and -9.78%; in assay [19] (at 0.5 µM), -1.81% (inactive) and -2.64% (inactive); in assay [19] (cisplatin combo, at 5 µM) it was -11.2% and 11.2%. Further, the inhibition is 12.8% and 1.86% in assay [19] (measured here: BGB IC40 combination, at 0.05 µM); -36.9% and 15.4% in assay [19] (setting [26]); -12% and -2.61% in [19] (single agent, at 5 µM); 8.59% (inactive) and -15.2% (inactive) in assay [20] (at 0.5 µM); -1.52% and -4.42% in assay [20] (setting [24]); 13.6% and -22.6% in assay [20] (setting [25]). For the same compound, the inhibition in assay [20] (single agent, at 0.05 µM) is 15.1% and 18%; in [20] (single agent, at 5 µM) it was -31.6% and 28.6%.

For `CCC(=O)NS(=O)(=O)c1ccc(-c2c(-c3ccccc3)noc2C)cc1`, the result in assay [2], in [3] and in [4] was inactive.

For `CO[C@H]1O[C@@H]2O[C@@]3(C)CC[C@H]4[C@H](C)CC[C@@H]([C@H]1C)[C@@]24OO3`, the result in assay [2], in assay [3] and in assay [4] was inactive. Moreover, the remaining NAD in assay [5] is 10 nM (inactive).
